Laboratory results published in PubChem BioAssay (NCI).
This is part of a sample that, as a whole, favours compounds with a hit. Of some 79,000 tested, about 15% had one in any assay. Cut-off read from the data, not from the text of the source: active = growth inhibition above about 70%; inactive = the rest.

Key:
[1] = NCI Yeast Anticancer Drug Screen. Data for the rad50 strain (AID 155);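 note: 0% = growth of vehicle-only cultures of the same strain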; conditions: S. cerevisiae rad50 strain growth inhibition; at 50.0 µM; active compounds read high
In short: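 Genetically altered yeast (DNA repair pathway); compound treatment; growth inhibition vs vehicle ctrl.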

[2] = NCI Yeast Anticancer Drug Screen. Data for the mec2-1 strain (AID 157); conditions: S. cerevisiae mec2-1 strain, at 50.0 µM, active compounds read high
In short: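 Readout is yeast growth inhibition, normalised to vehicle-treated controls, in the mec2-1 strain exposed to compound.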

[3] = NCI Yeast Anticancer Drug Screen. Data for the sgs1 mgt1 strain (AID 161);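 note: 0% = growth of cultures given vehicle only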; conditions: S. cerevisiae sgs1 mgt1 strain, at 50.0 µM, active compounds read high
In short: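 Percent growth inhibition was derived by comparing compound-exposed mutant yeast with vehicle-exposed cultures. The strain carries alterations in DNA damage repair.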

[4] = NCI Yeast Anticancer Drug Screen. Data for the cln2 rad14 strain (AID 165);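 note: 0% = growth equal to vehicle treated cultures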; conditions: S. cerevisiae cln2 rad14 strain, at 50.0 µM, active compounds read high
In short: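 Relative to vehicle controls, growth inhibition of compound-treated cln2 rad14 yeast was recorded.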

[5] = NCI Yeast Anticancer Drug Screen. Data for the bub3 strain (AID 167); conditions: S. cerevisiae bub3 mutant strain, at 50.0 µM, active compounds read high
In short: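 Yeast carrying a defined mutation is treated with each compound, and growth is compared with that of vehicle-exposed cells to give inhibition.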

[6] = NCI Yeast Anticancer Drug Screen. Data for the mlh1 rad18 strain (AID 175); conditions: S. cerevisiae mlh1 rad18 strain growth inhibition; at 50.0 µM; active compounds read high
In short: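 Test agents were incubated with a yeast strain of defined genotype (DNA damage repair defect). Inhibition of growth was derived by comparison with vehicle-exposed cultures.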

Measured: growth inhibition

CCN(CC)CCNC1=CC(=S)NC(C)(C)C1
inactive: [1] -13.7% | [2] 10.6% | [3] -2.6% | [4] -4.2% | [5] -1.9% | [6] -6.05%

CCOC(=O)/C(=C\c1ccc(N(C)C)cc1)c1nc2ccccc2[nH]1
inactive: [1] 38% | [2] 21.6% | [3] 47.1% | [4] 13.1% | [5] 40.5% | [6] -2.75%

CC(C(=O)O)C(C)(O)C(C)(C)C (stereo not given)
inactive: [1] -3.9% | [2] 1.05% | [3] -5.25% | [4] -37.4% | [5] 12.2% | [6] -6.95%

CC(=O)Oc1cc2c3ccccc3ccc2c2ccccc12
inactive: [1] 13% | [2] -9.5% | [3] 10.1% | [4] -2.9% | [5] 8.85% | [6] 0.05%

CN(C)C(=O)Nc1cccc(OC(=O)NCCCl)c1
inactive: [1] 6.55% | [2] 52.5% | [3] 30.7% | [4] 0.9% | [5] 41% | [6] 20.7%

COC(=O)CCC1CCCC(CCC(=O)OC)C1=O (stereo not given)
inactive: [1] -4.9% | [2] 4.55% | [3] -17.6% | [4] -6.1% | [5] -1.1% | [6] -3.3%

O=C(N/N=C\c1ccc(Cl)c(Cl)c1)c1ccncc1
inactive: [1] -6.65% | [2] -1% | [3] -3.05% | [4] 5.4% | [5] -1.75% | [6] -5.7%

COc1cc(C(NC(N)=O)c2cc3c(cc2O)OCO3)cc(OC)c1O (stereo not given)
inactive: [1] -1.4% | [2] 0.45% | [3] -12.2% | [4] -20.9% | [5] 12.4% | [6] 4.05%

CN(C)c1ccc(/C=C(\C#N)c2ccc(F)cc2F)cc1
inactive: [1] 0.4% | [2] -2.75% | [3] -3.4% | [4] -9.05% | [5] -5.25% | [6] -23.9%

OC(c1cc2ccccc2c2ccccc12)C1CCCCN1 (stereo not given)
inactive: [1] 21.9% | [2] 16.9% | [3] 43.8% | [4] 13.2% | [5] 20% | [6] 36.2%

COc1cccc(NC(=O)CC(=O)NN2C(=O)/C(=C/c3ccc(N(CCC#N)CCC#N)cc3)N=C2c2cc([N+](=O)[O-])ccc2Cl)c1
inactive: [1] 17.4% | [2] -5.05% | [3] 16.4% | [4] -6.7% | [5] 0.3% | [6] 14.6%

O=C1c2ccccc2C(=O)N1[C@@H](Cc1ccccc1)C(=O)n1cccc1CO
inactive: [1] 14.8% | [2] 21.4% | [3] 20.8% | [4] 25.5% | [5] 28.9% | [6] 10.9%

CCCCn1c2nc3ccccc3c-2nc2cc(OC)c(OC)cc21
inactive: [1] 26.1% | [2] 15.3% | [3] 14.6% | [4] 5.5% | [5] 12.2% | [6] 35.1%

CC1(C)C2(SCCS2)C(C)(C)C12SCCS2
inactive: [1] 22.9% | [2] 3.05% | [3] 17.9% | [4] 3.75% | [5] 11.4% | [6] 5.4%

CC(C)CCCOC(=O)c1ccccc1
inactive: [1] 3.05% | [2] -6.5% | [3] -1.65% | [4] -3.2% | [5] 21.6% | [6] -1%

O=C(NNC(=S)Nc1ccc(S(=O)(=O)N2CCCCC2)cc1)c1ccncc1
inactive: [1] 5.25% | [2] 11.1% | [3] 33.5% | [4] 4.2% | [5] 33% | [6] 46%

C1=CCC(C(Cc2ccccc2)N2CCCCC2)CC1 (stereo not given)
inactive: [1] 15.8% | [2] 1% | [3] 23.9% | [4] -27.4% | [5] 11.2% | [6] 24.1%

Cc1ccc(S(=O)(=O)N2CCCC(=O)c3ccccc32)cc1
inactive: [1] -12.4% | [2] 14.4% | [3] -12.9% | [4] 9.35% | [5] 12.1% | [6] 11.3%

CCOC(NC(C)=O)C(O)c1ccc(Cl)cc1 (stereo not given)
inactive: [1] 20.1% | [2] 11.2% | [3] 13.1% | [4] -41.5% | [5] -9.9% | [6] 18.2%

Cc1cc(=O)[nH]c2[nH][nH]c(=O)c12
inactive: [1] -12.3% | [2] -28.6% | [3] -43.6% | [4] -7.35% | [5] 2.85% | [6] -8.8%
